Data from PubChem BioAssay (NCI).
About 79,000 compounds went through this panel and 15% of them were active in at least one assay; those are over-represented in the sample as a whole. Rule as the data show it: active = growth inhibition above about 70%; inactive = the rest.

Assays:
[1] = NCI Yeast Anticancer Drug Screen. Data for the rad50 strain (AID 155);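 also: 0% = growth of vehicle-only cultures of the same strain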; details: S. cerevisiae rad50 strain growth inhibition, active compounds read high
Outline: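 Yeast carrying a defined DNA repair defect were exposed to test compounds, and growth was compared with vehicle-treated controls to give percent inhibition.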

[2] = NCI Yeast Anticancer Drug Screen. Data for the sgs1 mgt1 strain (AID 161);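 also: 0% = growth of cultures given vehicle only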; details: S. cerevisiae sgs1 mgt1 strain, active compounds read high
Outline: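 Growth of a repair-deficient yeast mutant was monitored after compound treatment and expressed as inhibition relative to vehicle-treated cultures.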

[3] = NCI Yeast Anticancer Drug Screen. Data for the cln2 rad14 strain (AID 165);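 also: 0% = growth equal to vehicle treated cultures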; details: S. cerevisiae cln2 rad14 strain, active compounds read high
Outline: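 Growth inhibition, relative to vehicle-treated controls, is the read-out. The test organism is a yeast strain with defined genetic alterations, cln2 rad14.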

[4] = NCI Yeast Anticancer Drug Screen. Data for the mlh1 rad18 strain (AID 175); details: S. cerevisiae mlh1 rad18 strain growth inhibition, active compounds read high
Outline: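 Cells of a genetically altered yeast strain, deficient in DNA damage repair, were treated with compound. Their growth was then compared with that of vehicle-treated cultures to give inhibition.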

[5] = NCI Yeast Anticancer Drug Screen. Data for the mec2-1 strain (AID 157); details: S. cerevisiae mec2-1 strain, at 50.0 µM, active compounds read high
Outline: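 Growth inhibition is read against vehicle-treated controls after compound exposure of the mec2-1 yeast strain, which is defective in DNA damage repair or cell cycle control.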

[6] = NCI Yeast Anticancer Drug Screen. Data for the bub3 strain (AID 167); details: S. cerevisiae bub3 mutant strain, at 50.0 µM, active compounds read high
Outline: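 Compounds were applied to a genetically altered yeast strain carrying a cell-cycle control defect. Growth inhibition was scored against vehicle-treated controls.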

[7] = at 5.0 µM (retest, dose inferred, filed as 0.5)
[8] = at 50.0 µM (retest, dose inferred, filed as 5.0)

Measured: growth inhibition

CCCCCCCCCCCCCC1=NCC(c2ccc3ccccc3c2)O1 (stereo not given)
inactive: [1]; [7] -4% | [1]; [8] -13% | [1]; at 50.0 µM -1.9% | [2]; [7] -4% | [2]; [8] -23% | [2]; at 50.0 µM -12.6% | [3]; [7] -6% | [3]; [8] -27% | [3]; at 50.0 µM 10.3% | [4]; [7] -2% | [4]; [8] -6% | [4]; at 50.0 µM -1.95%

COC1OCC(O)C(O)C1O (stereo not given)
inactive: [1]; at 50.0 µM -2.4% [middle of 4 runs] | [5] 8.15% [middle of 4 runs] | [2]; at 50.0 µM 1.2% [middle of 4 runs] | [3]; at 50.0 µM -8.1% [middle of 4 runs] | [6] -0.95% [middle of 4 runs] | [4]; at 50.0 µM -7.4% [middle of 4 runs]

NC(CSCc1ccccc1)C(=O)O (stereo not given)
inactive: [6] -6% [middle of 4 runs] | [4]; at 50.0 µM 0.9% [middle of 4 runs]
